Assay results taken from PubChem BioAssay (NCI).
About 83,000 compounds went through this panel and 20% of them were active in at least one assay; those are over-represented in the sample as a whole.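 48-hour exposure, single concentration, 96-well plates; percent growth endpoint where 0 means no net growth. Active: below 10.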 Unmarked numbers belong to inactive results. Activity calls are given as the source filed them.

What was measured:
Assay in all cases: NCI-60 one-dose screen, 48 h (100 = growth as untreated, 0 = no growth, -100 = all killed)
Conditions in all cases: 10 µM unless noted
[1] = test system: DU-145 prostate
[2] = test system: MALME-3M melanoma
[3] = test system: MDA-MB-231 breast
[4] = test system: RXF 393 renal
[5] = test system: SF-268 CNS
[6] = test system: SF-295 CNS
[7] = test system: SF-539 CNS
[8] = test system: UACC-257 melanoma
[9] = test system: M14 melanoma

Structure (SMILES) | growth [1] | growth [2] | growth [3] | growth [4] | growth [5] | growth [6] | growth [7] | growth [8] | growth [9]
COc1ccc(/C=C/c2nc(Nc3ccc(S(=O)(=O)Nc4nc(C)cc(C)n4)cc3)c3ccccc3n2)cc1 | 71.3% | 89.6% | 61.3% | 94.3% | 75.3% | 63.8% | 96.8% | 78.6% | 47.1%
NC(=S)N1N=C(c2ccccc2)CC1c1cn(-c2ccccc2)nc1-c1ccc(OCc2ccccc2)cc1 (configuration not stated) | 104% | 101% | 99.2% | 110% | 101% | 105% | 102% | 92.9% | 101%
C=C1C(=O)O[C@H]2[C@H]1CC/C(CNS(=O)(=O)c1cccc3ccccc13)=C\CC[C@@]1(C)O[C@@H]21 | 25.5% | -18.4% (active) | 43.6% | -14.9% (active) | 58% | 82.2% | 49.2% | 70.4% | 31.7%
Cc1ccc(C(=O)/C(=C\c2ccc([N+](=O)[O-])cc2)S(=O)Cc2ccc(F)cc2)cc1 (configuration not stated) | 18.6% | -3.22% (active) | 11% | -80% (active) | 19.5% | 62.5% | 15.4% | 91.6% | 28.2%
CCN1C(=O)N(CC)C2Nn3c(s/c(=C\c4ccc(OC)cc4)c3=O)=NC21 (configuration not stated) | 67.3% | 54.1% | 61.4% | 56.2% | 63.1% | 44.1% | 42.9% | 45% | 39.8%
OC(c1ccc(F)c(C(F)(F)F)c1)c1cnccc1NC1CCCCC1 (configuration not stated) | 90.2% | 71.8% | 55.2% | 68.6% | 79.6% | 74.1% | 85.4% | 87.4% | 77.8%
COc1cc(NC(=O)CSc2nc3ccc(C)cc3c(=O)n2Cc2ccccc2)cc(OC)c1OC | 80.7% | 49.8% | 35.5% | 24.3% | 69.1% | 79.9% | 11.8% | 61.3% | 65.6%
C[C@@H](Nc1ncnc2ccc(-c3cnc(N)nc3)cc12)c1ccc(F)cc1 | 47.9% | 85.2% | 59.6% | 34.7% | 64.1% | 81.7% | 95.3% | 94.8% | 82.7%
C=C(CBr)[C@@H]1CC[C@]2(COC(C)=O)CC[C@]3(C)[C@H](CC[C@@H]4[C@@]5(C)CCCNC(C)(C)[C@@H]5CC[C@]43C)[C@@H]12 | 66.3% | 71% | 65.6% | 56% | 50.3% | 59.5% | 49.7% | 23.4% | 40%
COc1ccc(Cc2cnc(NC(=O)c3ccc4c(c3)OCCO4)s2)cc1 | 14.9% | 55.4% | 37.1% | 19.5% | 34.8% | 10.5% | -1.94% (active) | 46.4% | 15.6%
O=C1c2ccccc2C(=O)c2c([N+](=O)[O-])ccc(Cl)c21 | 101% | 116% | 103% | 94.3% | 87.4% | 116% | 99.1% | 96.2% | 108%
O=C1Nc2ccccc2/C1=C\c1c(-c2ccc(F)cc2)nc2ccccn12 | 94.5% | 73.7% | 60.2% | 67% | 77.7% | 59.9% | 78% | 102% | 53.2%
Cn1c(N2NC(=O)C(N=Nc3ccc(S(N)(=O)=O)cc3)C2=O)nc(-c2ccco2)c(C#N)c1=O (configuration not stated) | 95.7% | 74.7% | 93.8% | -3.8% (active) | 98.8% | 123% | 96.7% | 88.7% | 91.9%
COC1=CC(=O)c2ccccc2C1=O | 88.8% | 72.4% | 99.1% | 118% | 102% | 104% | 124% | 59.9% | 87.2%
CCCN1[C@@H]2CC[C@H]1/C(=C\c1ccc(OC)c(OC)c1)C(=O)/C2=C/c1ccc(OC)c(OC)c1 | 59.7% | 83.9% | 56.3% | 58.3% | 59.2% | 30.9% | 59.4% | 42.1% | 43.1%
N#CC1=C(N)Oc2c(ccc3ccccc23)C1c1ccccc1Cl (configuration not stated) | 17.1% | 52% | 9.2% (active) | 17.9% | 51% | 8.26% (active) | -13.5% (active) | 60.1% | 12.5%
Cc1ccc(C(=O)/C(=C/c2ccc([N+](=O)[O-])cc2)SCc2ccc(Cl)cc2)cc1 | 86.9% | 83.3% | 83.8% | 95.4% | 69.8% | 83.3% | 112% | 83% | 74.6%
COc1ccc(C(=O)Cn2c(C(=O)c3ccccc3)nc3ccccc32)cc1 | 36.7% | 46.6% | 37.6% | 13.1% | 52.9% | 12.2% | 15.1% | 54.3% | 6.97% (active)
O=C(/C(=C/c1ccc([N+](=O)[O-])cc1)SCc1ccc(F)cc1)c1ccc(F)cc1 | 94.6% | 88.8% | 76.1% | 97% | 80.8% | 93.2% | 105% | 108% | 82.8%
Cc1nnc2c(Cc3ccccc3)nc3ccccc3n12 | 97.7% | 109% | 96.1% | 95.4% | 89.9% | 99.7% | 95.8% | 104% | 99%
CCNc1nc2cc(Nc3ccnc4cc(Cl)ccc34)ccc2o1 | 86.2% | 91.7% | 64.3% | 66.5% | 81.1% | 55.2% | 65.9% | 83.5% | 61%
Cc1cc(Cl)nc(N(CCNc2ccnc3cc(Cl)ccc23)Cc2ccccn2)n1 | 73% | 100% | 57.2% | 59.1% | 83.4% | 80.4% | 6.88% (active) | 68.1% | 62.5%
Fc1ccc(-c2cn3c(nc4ccccc43)c(-c3ccccc3)n2)cc1 | 106% | 107% | 89.3% | 80.4% | 90.1% | 103% | 90.1% | 101% | 109%
C=C(C)[C@@H]1CC[C@]2(C(=O)N3CCN(C)CC3)CC[C@]3(C)[C@H](CC[C@@H]4[C@@]5(C)CC[C@H](O)C(C)(C)[C@@H]5CC[C@]43C)[C@@H]12 | -57.3% (active) | -73.1% (active) | -63.4% (active) | -91.6% (active) | -74.8% (active) | -86.9% (active) | -74.3% (active) | -88.5% (active) | -86.4% (active)
Cn1cc(-c2csc(-c3c[nH]c4ccccc34)n2)c2ccnc(Cl)c21 | 47.2% | 139% | 70.1% | 43.5% | 102% | 93.2% | 56.2% | 32.2% | 43.3%
O=C(/C(=C\c1ccc([N+](=O)[O-])cc1)S(=O)Cc1ccc(F)cc1)c1ccc(F)cc1 (configuration not stated) | 33.1% | 18.5% | 12.8% | -67.8% (active) | 31.5% | 77.6% | 39.4% | 93.2% | 38%
O=C1c2cccc3c(-c4ccc5c(c4)ncn5C4CCCCC4)ccc(c23)C(=O)N1c1nc2ccccc2s1 | 105% | 93% | 74% | 105% | 94.1% | 90.4% | 95.7% | 101% | 93.8%
CC(=O)[C@H]1CCC/C=C/[C@@H]2C[C@H](O)C[C@H]2[C@H](O)/C=C/C(=O)O1 | 25.4% | -11.5% (active) | -34.3% (active) | -32.8% (active) | 12.3% | 3% (active) | 18.5% | 24.1% | 5.74% (active)
